In the library only some 1.7% were active in any assay of this set; here they are far more common.
HEK293 tox: qHTS of GLP-1 Receptor Inverse Agonists: Cytotox Screen | HEK293 cAMP-luciferase reporter cells, luminescence, 24 h | Potency, µM (doses to about 38.3 µM), for the others: at the top dose activity change, negative = inhibition, usual class: inhibitors | 0.13% of 410,000 active;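 further: loss of luciferase light is scored as toxicity; on the % scale 0 is the no-effect control and ±100 the full control effect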
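Compound-treated cells are incubated 24 hr at 37 deg C under 5% CO2 after a 12 hour attachment period, then luciferase detection reagent is added and luminescence is measured following 12 min at room temperature; lowered signal indicates toxicity.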
GLP1R ag: qHTS of GLP-1 Receptor Agonists; Glucagon-like peptide 1 receptor (Homo sapiens), P43220; HEK293 GLP-1R CRE-luciferase, luminescence, 4-6 h; cells express a hypersensitive GLP-1R form; Potency, µM (highest dose often 45.6 µM), without a hit: at the highest dose activation, actives largely listed as activators; 0.007% of 380,000 active; further: % of control where 0% means no effect
Target sequence (P43220 whole entry, looked up): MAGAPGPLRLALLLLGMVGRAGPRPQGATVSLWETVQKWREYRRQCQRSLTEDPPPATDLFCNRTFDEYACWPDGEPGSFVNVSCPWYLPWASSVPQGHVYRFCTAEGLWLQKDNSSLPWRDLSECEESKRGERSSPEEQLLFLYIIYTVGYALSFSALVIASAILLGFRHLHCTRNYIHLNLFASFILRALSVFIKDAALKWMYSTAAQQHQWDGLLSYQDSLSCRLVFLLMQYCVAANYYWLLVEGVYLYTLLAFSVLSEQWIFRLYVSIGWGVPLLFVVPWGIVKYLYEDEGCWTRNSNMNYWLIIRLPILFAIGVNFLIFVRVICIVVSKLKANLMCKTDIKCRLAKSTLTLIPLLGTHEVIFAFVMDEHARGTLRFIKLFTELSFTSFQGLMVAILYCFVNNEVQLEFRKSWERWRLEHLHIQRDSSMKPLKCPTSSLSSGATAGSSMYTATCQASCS
GLP1R inv ag: qHTS of GLP-1 Receptor Inverse Agonists (Inhibition Mode). Glucagon-like peptide 1 receptor (Homo sapiens), P43220. HEK293 GLP-1R CRE-luciferase, luminescence, 24 h; GLP-1R form is constitutively active. Potency, µM (doses to about 38.3 µM), without a hit: at the highest dose activity change, negative = inhibition, usual class: inhibitors. 1.6% of 410,000 active. AID 624417, 2012; further: on the % scale 0 is the no-effect control and ±100 the full control effect; nearly all actives have a fitted effect of over 55% in size
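Seeding at 200 cells/uL, 12 h culture, 24 hr compound treatment, then luciferase reagent and a luminescence read; cells are HEK293 stably expressing a constitutively active GLP-1R plus cAMP-responsive luciferase.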
Numbers without * were called inactive; ? = inconclusive; . = no result given; [ ] = another dose, or the depositor's remark. The call rests on the fitted dose curve; in most records, active means well fitted curve in the direction sought with a large enough effect; inconclusive means small, poorly fitted or top-dose-only effect, or another doubt; inactive means no such curve, though single readings can be large; an effect the other way counts as inactive or inconclusive. Potency means the concentration at half of the fitted maximal effect.

SMILES | HEK293 tox | GLP1R ag | GLP1R inv ag
c1ccc(-n2cc(CNCCc3cscn3)c(-c3ccc4c(c3)OCO4)n2)cc1 | -4.5% | 20.1% | ?
COC(=O)c1cccc(Nc2c3c(nc4ccccc24)CCC3)c1 | ? | 13.8% | 7.94µM*
COC(=O)c1[nH]c2cc(OC)ccc2c1NC(=O)CCN1CCN(c2ccccc2)CC1 | 3.9% | 20.7% | -6.4%
O=C(NCCCN1CCOCC1)c1ccc2c(c1)N(Cc1ccc(F)cc1)CCS2 | -3.3% | -0.2% | 2.24µM*
CCCCCOc1ccc(CSCCNC(=S)Nc2ccccc2)cc1 | -6.5%[1.53 µM] | -3.6% | ?
CC1(C)CC(n2c(NCCO)nc3c(c2=O)C2(CCCC2)Cc2ccccc2-3)CCO1 (stereo not given) | -16.3% | 15.2% | ?
O=c1[nH]c(-c2ccccn2)nc2sc(-c3ccccc3)cc12 | 68.9% | 9.9% | ?
COCCCN(C(=O)c1cc(C)oc1C)c1c(N)n(CC(C)C)c(=O)[nH]c1=O | -6.9% | -2.2% | 3.8%
CC(C)NCCOCCSc1ccc(Cl)cc1 | -4.7% | -5.1% | 12.6µM*
CCc1nc2c(OCC(=O)C(C)(C)C)cccn2c1N(C)C(=O)C(C)C | 3.1% | -5.7% | -15.7%
O=C(/C=C/NNC(=O)c1ccc(Br)cc1)c1ccccc1 | ? | -8.8% | ?
O=C(NCCN1C(=O)S/C(=C\c2ccccc2Cl)C1=O)C1=COCCO1 | -11.7% | 10.2% | -15.0%
CCCN1CCC(N(CCc2ccccc2)Cc2ccccc2)CC1 | -5.4% | 7.9% | ?
COc1ccc(OCC(=O)Nc2ccccc2N2CCN(C)CC2)cc1 | 3.7% | -0.7% | ?
Cc1ccc(-n2nnc(-c3nsc(NC(=O)c4ccc(C)c(C)c4)n3)c2C)cc1 | 4.1% | . | 2.8%
O=C(NC(NC(=S)Nc1ccccc1Cl)C(Cl)(Cl)Cl)c1cccc(Cl)c1 (stereo not given) | -4.2% | -39.9% | 2.82µM*
Cc1cc(O)c2c(c1)OC1(C)CCC3C(C)(C)CCCC34COC2C14 (stereo not given) | . | -2.4% | .
CC(C)N(C(=O)COC(=O)c1cccc(N(C)C)c1)c1ccccc1 | -22.1% | 21.2% | 4.47µM*
CCCNS(=O)(=O)c1ccc(Oc2ncc(C(F)(F)F)cc2Cl)cc1 | -2.9% | 0.0% | 11.2µM*
CC(=O)n1cc(Nc2ccccc2C(=O)O)c2ccccc21 | 2.0% | -9.4% | -1.3%
CCNS(=O)(=O)c1ccc(CCC(=O)NCc2ccccc2)cc1 | -18.5% | 9.9% | 2.0%
OC1CCCN(Cc2nc(Cc3ccccc3Cl)no2)C1 (stereo not given) | 0.1% | -1.8% | 12.1%
CCOC(=O)c1cccc(NC(=O)CSc2ncc3c(n2)-c2ccc(Cl)cc2N(Cc2ccccc2)S3(=O)=O)c1 | 4.1% | . | ?
CCCCCC(=O)N1C[C@H](O)[C@@H](n2cc(-c3ccc(F)cc3)nn2)C[C@@H]1c1ccccc1 | -3.0% | -1.3% | -22.6%
CCc1ccccc1NC(=O)Nc1ccc2c(c1)N(CC)C(=O)c1ccccc1S2 | -16.0% | . | 5.01µM*
SMILES | HEK293 tox | GLP1R ag | GLP1R inv ag
Cc1cc(C(c2ccc(C)o2)c2ccc(C)o2)c(O)c([N+](=O)[O-])c1 | -4.8% | -6.4% | 10µM*
CCOc1ccc(/C=N/NC(=S)NC2CC3C=CC2C3)cc1 (stereo not given) | 7.0% | 13.8% | 3.16µM*
CCn1c2ccccc2c2cc(/C=N/n3c(-c4cc(C)[nH]n4)n[nH]c3=S)ccc21 | -22.6% | 17.1% | 2.51µM*
CC(C)NC(=O)C1(C)CN(S(C)(=O)=O)CC(=O)N1C1CCCCCC1 (stereo not given) | 3.4% | . | 1.8%
CCC(C(=O)Nc1ccccc1-c1ccccc1)c1ccccc1 (stereo not given) | 6.3% | -6.6% | 7.94µM*
CCN(CC)CCNC(=S)Nc1ccc2nc(N3CCN(CC)CC3)cc(C)c2c1 | ? | 5.6% | 2.51µM*
COc1ccc(OCC(=O)Nc2ccc(N3CCOCC3)c(Cl)c2)cc1 | -16.3% | 0.4% | -24.0%
COc1ccc(NC(=O)CSc2nc3[nH]c(=O)cc(O)c3s2)c(OC)c1 | -1.5% | 1.8% | 13.3%
CCOC(=O)c1cccc(Nc2c3c(nc4ccccc24)CCC3)c1 | 10µM* | . | ?
COc1ccc(CNn2c(-c3cccs3)nc3ccccc3c2=O)cc1OC | 0.3% | 9.1% | 10µM*
O=C(c1ccc(OC2CCN(Cc3ccccc3OC(F)F)CC2)cc1)N1CCCC1 | -16.5% | -0.7% | 3.16µM*

Assay outcomes as filed in PubChem.
